The values below come from ChEMBL document CHEMBL3988442, “University of Dundee, Small-Polar-MMV Screening Library” (2021).

For some of these results: Measured potencies and affinities stand elsewhere.

Common to all, as to design: scale not given: direction of the effect not stated beside the values
Assay [1] deals with Protein translocase subunit SecA (Escherichia coli (strain K12)) (UniProt P10408). As to the kind of experiment: Assay to Identify E. coli SecA ATPase Inhibitors. In kind it is functional. Particulars: 30 µM.
Protein translocase subunit SecA (Escherichia coli (strain K12)), sequence (P10408 whole entry): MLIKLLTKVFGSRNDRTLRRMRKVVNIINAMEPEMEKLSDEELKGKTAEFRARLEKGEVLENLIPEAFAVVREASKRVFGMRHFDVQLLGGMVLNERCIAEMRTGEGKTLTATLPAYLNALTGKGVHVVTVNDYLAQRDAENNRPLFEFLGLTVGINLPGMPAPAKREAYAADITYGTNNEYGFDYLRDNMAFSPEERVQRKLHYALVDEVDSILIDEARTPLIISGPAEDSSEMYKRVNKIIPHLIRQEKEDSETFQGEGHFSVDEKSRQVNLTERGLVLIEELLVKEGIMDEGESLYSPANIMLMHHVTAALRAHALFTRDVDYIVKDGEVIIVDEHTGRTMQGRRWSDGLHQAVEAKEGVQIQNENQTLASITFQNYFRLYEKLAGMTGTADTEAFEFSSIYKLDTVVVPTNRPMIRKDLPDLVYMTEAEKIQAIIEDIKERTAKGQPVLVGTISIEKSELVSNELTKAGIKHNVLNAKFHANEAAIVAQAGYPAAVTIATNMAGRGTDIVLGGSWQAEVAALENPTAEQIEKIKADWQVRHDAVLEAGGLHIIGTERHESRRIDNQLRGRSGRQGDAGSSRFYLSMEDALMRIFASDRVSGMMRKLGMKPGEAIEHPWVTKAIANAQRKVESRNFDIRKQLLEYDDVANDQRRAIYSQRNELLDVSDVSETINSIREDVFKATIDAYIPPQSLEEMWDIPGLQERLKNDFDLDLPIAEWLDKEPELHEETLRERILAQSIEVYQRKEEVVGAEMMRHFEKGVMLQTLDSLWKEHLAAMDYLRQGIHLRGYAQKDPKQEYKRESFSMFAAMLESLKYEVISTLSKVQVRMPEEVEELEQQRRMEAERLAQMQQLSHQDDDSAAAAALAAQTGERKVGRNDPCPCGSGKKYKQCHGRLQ
Assay [2] deals with T1, Ubiquitin-activating enzyme e1, putative (Leishmania donovani (strain BPK282A1)) (UniProt E9BSI1).
T1 sequence (whole entry): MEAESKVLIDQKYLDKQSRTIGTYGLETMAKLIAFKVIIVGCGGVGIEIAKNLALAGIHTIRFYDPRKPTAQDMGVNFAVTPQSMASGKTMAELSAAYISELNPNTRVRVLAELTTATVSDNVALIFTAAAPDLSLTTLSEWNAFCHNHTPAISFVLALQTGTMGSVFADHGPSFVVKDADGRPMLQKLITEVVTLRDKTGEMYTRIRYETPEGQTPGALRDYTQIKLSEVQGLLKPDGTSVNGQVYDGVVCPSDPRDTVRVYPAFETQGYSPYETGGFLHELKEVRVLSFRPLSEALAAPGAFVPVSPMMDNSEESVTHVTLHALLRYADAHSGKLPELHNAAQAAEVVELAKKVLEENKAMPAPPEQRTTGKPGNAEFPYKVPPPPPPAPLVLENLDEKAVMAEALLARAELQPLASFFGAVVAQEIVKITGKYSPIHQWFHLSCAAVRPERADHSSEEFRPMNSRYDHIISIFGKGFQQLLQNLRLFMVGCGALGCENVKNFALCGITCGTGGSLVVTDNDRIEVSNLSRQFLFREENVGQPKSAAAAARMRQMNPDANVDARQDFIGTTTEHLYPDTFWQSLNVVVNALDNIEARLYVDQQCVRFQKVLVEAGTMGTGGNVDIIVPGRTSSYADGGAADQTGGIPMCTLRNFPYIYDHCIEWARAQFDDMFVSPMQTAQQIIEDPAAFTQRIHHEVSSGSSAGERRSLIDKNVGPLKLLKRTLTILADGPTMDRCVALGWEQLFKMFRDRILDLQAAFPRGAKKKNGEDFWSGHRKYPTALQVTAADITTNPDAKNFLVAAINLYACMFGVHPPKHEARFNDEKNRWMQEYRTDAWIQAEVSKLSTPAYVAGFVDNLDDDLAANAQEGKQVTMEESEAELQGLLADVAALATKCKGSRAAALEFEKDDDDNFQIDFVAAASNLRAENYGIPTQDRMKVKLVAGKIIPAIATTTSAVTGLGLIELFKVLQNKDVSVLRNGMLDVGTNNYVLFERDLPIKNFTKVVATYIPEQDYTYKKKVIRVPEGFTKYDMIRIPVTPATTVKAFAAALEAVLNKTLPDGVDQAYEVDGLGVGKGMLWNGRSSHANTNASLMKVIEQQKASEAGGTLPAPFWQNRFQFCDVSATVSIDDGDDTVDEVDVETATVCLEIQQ
In words: Leishmania donovani Ubiquitin Activating Enzyme (LdE1). In kind it is functional. Particulars: 30 µM.

Assay [3] deals with AMP-activated protein kinase, AMPK (Homo sapiens) (UniProt P54646+O43741+P54619+Q9UGJ0+Q9Y478+Q13131+Q9UGI9). In words: AMP-dependent Kinase enzyme assay. An in vitro enzyme assay that detects ADP turnover that is directly proportional to AMPK activity. This uses naive AMPK that is activated during the assay with MK-8722. In kind it is functional. Particulars: 30 µM.
The target of assay [4] is Sialic acid-binding Ig-like lectin 9 (Homo sapiens) (UniProt Q9Y336). In words: Hs-Siglec9 ALPHAscreen SOP 20170721. Particulars: 10 µM. (In Alpha technology, singlet oxygen from a donor bead excites a nearby acceptor bead.)
Sialic acid-binding Ig-like lectin 9 (Homo sapiens), sequence (Q9Y336 whole entry): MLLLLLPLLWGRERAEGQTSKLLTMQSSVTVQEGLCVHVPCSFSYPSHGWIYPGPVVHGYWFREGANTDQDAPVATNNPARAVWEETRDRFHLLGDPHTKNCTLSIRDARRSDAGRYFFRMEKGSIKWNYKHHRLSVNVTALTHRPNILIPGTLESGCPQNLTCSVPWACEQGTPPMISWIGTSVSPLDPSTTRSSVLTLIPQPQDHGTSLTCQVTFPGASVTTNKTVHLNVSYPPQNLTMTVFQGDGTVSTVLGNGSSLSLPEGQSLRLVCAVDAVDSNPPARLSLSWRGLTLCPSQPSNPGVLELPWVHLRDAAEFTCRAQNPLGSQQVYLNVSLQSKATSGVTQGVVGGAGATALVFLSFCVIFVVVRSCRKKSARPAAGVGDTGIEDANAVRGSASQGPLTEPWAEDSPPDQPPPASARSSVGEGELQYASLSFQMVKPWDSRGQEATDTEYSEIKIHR
The subject of a further assay is Trypanosoma cruzi. In words: Trypanosoma cruzi phosphomannomutase and mannose-1-phosphate guanylyltransferase assay. The class given is functional. Particulars: 10 µM.
The target in assay [5] is T2, Arginase-2, mitochondrial (Homo sapiens) (UniProt P78540).
T2 sequence (whole entry): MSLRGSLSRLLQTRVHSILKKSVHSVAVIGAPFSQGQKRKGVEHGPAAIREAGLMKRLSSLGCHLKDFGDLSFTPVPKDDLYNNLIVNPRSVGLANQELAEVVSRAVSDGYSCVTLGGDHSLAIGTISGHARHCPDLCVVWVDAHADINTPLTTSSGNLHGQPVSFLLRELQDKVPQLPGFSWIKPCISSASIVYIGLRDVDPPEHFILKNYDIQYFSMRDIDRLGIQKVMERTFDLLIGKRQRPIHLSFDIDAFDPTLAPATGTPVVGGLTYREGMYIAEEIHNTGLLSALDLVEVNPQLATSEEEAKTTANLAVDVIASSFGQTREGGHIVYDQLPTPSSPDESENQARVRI
As to the kind of experiment: in vitro enzyme assay to detect the production of urea directly proportional to the activity of Arginase II. Further: in the data most compounds retested in dose-response had high values. The class given is functional. Particulars: 33.3 µM.

Assay [6] deals with T3, Proteasome subunit beta (Trypanosoma cruzi) (UniProt O96673).
T3 sequence (whole entry): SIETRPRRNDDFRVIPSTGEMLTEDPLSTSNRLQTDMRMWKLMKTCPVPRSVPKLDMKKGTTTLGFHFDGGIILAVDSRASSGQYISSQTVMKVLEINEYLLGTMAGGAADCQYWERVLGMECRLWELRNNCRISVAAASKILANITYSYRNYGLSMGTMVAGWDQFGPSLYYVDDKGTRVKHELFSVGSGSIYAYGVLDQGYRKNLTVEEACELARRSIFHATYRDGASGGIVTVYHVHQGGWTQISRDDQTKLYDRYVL
As to the kind of experiment: Trypanosoma cruzi proteasome chymotrypsin-like activity (TcProtChymo) assay. Further: in the data most compounds retested in dose-response had high values. The class given is functional. Particulars: 9.37 µM.

For a further assay, the species on record is Homo sapiens. In words: To identify inhibition of the IFN signalling (Jak-Stat) pathway via expression of an eGFP reporter gene under the control of an IFN-stimulated response element (ISRE) containing MxA promoter. Particulars: 30 µM. In kind it is functional.
The target in assay [7] is T4, Tyrosyl-tRNA synthetase, putative (Trypanosoma cruzi (strain CL Brener)) (UniProt Q4DSP6).
T4 sequence (whole entry): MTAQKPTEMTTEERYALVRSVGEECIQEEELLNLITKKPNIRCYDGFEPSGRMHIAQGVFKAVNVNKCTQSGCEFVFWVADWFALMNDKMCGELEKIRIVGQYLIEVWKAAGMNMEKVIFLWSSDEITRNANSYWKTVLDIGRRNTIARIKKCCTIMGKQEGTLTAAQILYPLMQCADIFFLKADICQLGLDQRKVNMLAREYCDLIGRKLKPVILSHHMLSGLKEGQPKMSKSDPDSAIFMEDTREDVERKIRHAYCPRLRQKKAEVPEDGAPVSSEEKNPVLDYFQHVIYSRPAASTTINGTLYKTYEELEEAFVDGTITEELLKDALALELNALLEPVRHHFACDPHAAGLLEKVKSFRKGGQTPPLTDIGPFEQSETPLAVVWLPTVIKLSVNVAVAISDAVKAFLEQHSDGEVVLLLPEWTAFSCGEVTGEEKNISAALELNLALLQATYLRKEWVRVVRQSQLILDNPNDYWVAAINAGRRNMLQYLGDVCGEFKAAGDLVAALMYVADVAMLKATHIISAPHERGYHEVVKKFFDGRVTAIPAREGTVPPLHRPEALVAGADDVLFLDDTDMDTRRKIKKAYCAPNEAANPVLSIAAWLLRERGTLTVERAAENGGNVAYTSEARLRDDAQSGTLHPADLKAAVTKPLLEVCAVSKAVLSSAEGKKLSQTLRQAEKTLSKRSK
In words: Trypanosoma cruzi tyrosyl tRNA synthetase (TcYRS) _High Tyrosine SOP. Further: in the data most compounds retested in dose-response had high values. The class given is functional. Particulars: 30 µM.

For assay [8], the target named is T4, Tyrosyl-tRNA synthetase, putative (Trypanosoma cruzi (strain CL Brener)). In words: Trypanosoma cruzi tyrosyl tRNA synthetase (TcYRS) SOP. In kind it is functional. Particulars: 30 µM.
Assay [9] has as its target Chromo domain-containing protein 1 (Saccharomyces cerevisiae (strain ATCC 204508 / S288c) (Baker's yeast)) (UniProt P32657). As to the kind of experiment: ScCHD-1 Enzyme Inhibition Assay. Further: in the data most compounds retested in dose-response had high values. In kind it is functional. Particulars: 30 µM.

Chromo domain-containing protein 1 (Saccharomyces cerevisiae (strain ATCC 204508 / S288c) (Baker's yeast)), sequence (P32657 whole entry, the tested form may be a part): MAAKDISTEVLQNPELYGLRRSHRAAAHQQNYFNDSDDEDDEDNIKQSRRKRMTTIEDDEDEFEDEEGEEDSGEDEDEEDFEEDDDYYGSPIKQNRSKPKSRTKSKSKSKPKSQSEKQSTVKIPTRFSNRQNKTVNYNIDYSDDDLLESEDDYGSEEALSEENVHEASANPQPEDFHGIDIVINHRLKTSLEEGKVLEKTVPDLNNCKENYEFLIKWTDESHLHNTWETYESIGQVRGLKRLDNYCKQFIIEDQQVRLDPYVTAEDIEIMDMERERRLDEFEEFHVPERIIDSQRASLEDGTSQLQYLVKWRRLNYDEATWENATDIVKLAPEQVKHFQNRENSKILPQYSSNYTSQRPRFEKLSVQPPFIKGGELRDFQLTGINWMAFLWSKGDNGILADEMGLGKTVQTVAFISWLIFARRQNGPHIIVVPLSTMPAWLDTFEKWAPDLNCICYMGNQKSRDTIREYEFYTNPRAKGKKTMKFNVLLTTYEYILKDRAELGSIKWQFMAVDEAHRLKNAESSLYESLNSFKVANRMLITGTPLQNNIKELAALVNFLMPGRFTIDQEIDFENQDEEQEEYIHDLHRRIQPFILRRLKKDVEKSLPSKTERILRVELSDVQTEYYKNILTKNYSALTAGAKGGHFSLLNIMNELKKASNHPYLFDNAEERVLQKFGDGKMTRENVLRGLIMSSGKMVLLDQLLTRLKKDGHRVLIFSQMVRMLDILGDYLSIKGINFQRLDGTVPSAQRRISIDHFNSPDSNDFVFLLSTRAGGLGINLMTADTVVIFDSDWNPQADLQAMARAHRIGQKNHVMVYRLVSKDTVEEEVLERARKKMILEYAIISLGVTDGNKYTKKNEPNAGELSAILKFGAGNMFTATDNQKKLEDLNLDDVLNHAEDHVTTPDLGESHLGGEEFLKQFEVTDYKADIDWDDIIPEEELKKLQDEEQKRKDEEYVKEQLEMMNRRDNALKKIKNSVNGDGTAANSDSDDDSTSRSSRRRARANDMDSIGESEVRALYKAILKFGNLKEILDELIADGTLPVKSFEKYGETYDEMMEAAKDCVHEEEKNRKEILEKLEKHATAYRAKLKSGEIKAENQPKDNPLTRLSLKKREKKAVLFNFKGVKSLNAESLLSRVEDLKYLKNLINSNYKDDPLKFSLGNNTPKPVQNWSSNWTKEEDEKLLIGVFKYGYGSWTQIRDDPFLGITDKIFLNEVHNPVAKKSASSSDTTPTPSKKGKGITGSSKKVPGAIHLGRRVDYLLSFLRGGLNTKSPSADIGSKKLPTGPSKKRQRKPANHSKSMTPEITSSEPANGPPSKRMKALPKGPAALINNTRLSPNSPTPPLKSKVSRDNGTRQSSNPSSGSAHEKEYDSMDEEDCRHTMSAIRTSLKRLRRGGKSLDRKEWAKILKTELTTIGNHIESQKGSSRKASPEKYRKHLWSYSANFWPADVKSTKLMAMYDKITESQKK

Take `Cn1cnnc1C1CCCN(C(=O)c2cnc3ccccc3n2)C1` (stereo unspecified): the Percent Effect in assay [1] was -5.29%; in assay [2], -18.2%; in assay [3], 6.07%; in [4] it was 1.12%; with Trypanosoma cruzi it was 0.49%; in assay [5] it was -1.47%. In addition, the Percent Effect is 5.58% in assay [6]; 17.6% in the assay filed under Homo sapiens; 7.62% in assay [7]; 11.8% in assay [8]; -15.4% in [9].

As to `Cn1nc(CNC(=O)C2CC2)cc1C1CC1`, the Percent Effect was -5.14% in assay [1]; 18.2% in assay [2]; 3.71% in [3]; 7.61% in assay [4]; 2.27% with Trypanosoma cruzi; -4.52% in [5]. For the same compound, the Percent Effect in [6] is 4%; in the assay listed under Homo sapiens, 6.02%; in assay [7], 0%; in assay [8] it was 11.5%; in assay [9], -7.39%.

On to `CCS(=O)(=O)N1CCc2c(CN(C)Cc3ccco3)cncc2C1`, for which the Percent Effect in [1] was -1.78%; in assay [2], -2.67%; in assay [3], 2.28%; in assay [4], 4.22%; with Trypanosoma cruzi, -3.86%; in [5] it was -1.61%. Moreover, the Percent Effect in assay [6] was 11.3%; in the assay filed under Homo sapiens, -0.516%; in assay [7], -2.08%; in [8] it was 5%; in assay [9] it was -3.58%.

Turning to `Cc1nc(C)n(CC2CN(c3ncccn3)Cc3nccn3C2)n1` (stereo unspecified), the Percent Effect in [1] was -6.81%; in assay [2] it was 8.11%; in assay [3], -2.43%; in assay [4], 1.67%; in the assay with Trypanosoma cruzi, -3.42%; in assay [5] it was -2.73%. In addition, the Percent Effect in [6] was 6.44%; in the assay listed under Homo sapiens, 2.81%; in [7] it was 2.15%; in [8], 11.1%; in assay [9], -2.96%.

For `COc1cccc2cc(CNC(C)(C)C(=O)N3CCC(O)CC3)oc12`, the Percent Effect in [1] is -4.3%; in assay [2], 5.06%; in assay [3], -3.21%; in assay [4] it was -2.38%; in the assay on Trypanosoma cruzi it was 7.08%; in assay [5] it was -0.76%. Besides, the Percent Effect in assay [6] is -6.14%; in the assay filed under Homo sapiens, -31.3%; in assay [7], 6.4%; in [8], 3.8%; in assay [9] it was -3.05%.

As for `COc1cc(C)nc(N2CCN(C(=O)CCc3nccs3)CC2)n1`, the Percent Effect in assay [1] was -6.4%; in assay [2] it was 0%; in assay [3], 2.65%; in assay [4], 3.42%; in the assay with Trypanosoma cruzi it was -5.6%; in assay [5], -3.33%. The Percent Effect in assay [6] is 14.5%; in the assay filed under Homo sapiens it was 30.1%; in assay [7], -2.65%; in [8], 2.44%; in [9], -4.19%.

Consider `CCc1nc(C2CCCN2CC(=O)Nc2nncs2)no1` (stereo unspecified), for which the Percent Effect was -3.67% in assay [1]; 5.2% in assay [2]; -3.54% in [3]; 12.8% in assay [4]; 3.37% in the assay on Trypanosoma cruzi; -3.2% in assay [5]. Besides, the Percent Effect in assay [6] is 2.53%; in the assay filed under Homo sapiens it was 12.1%; in assay [7] it was 10.7%; in assay [8], 21.9%; in [9], -9.06%.

Turning to `Cc1ccsc1C(=O)N1CC(C(=O)N2CCOCC2)C2(CCOCC2)C1` (stereo unspecified), the Percent Effect in assay [1] was -7%; in assay [2] it was 2.6%; in assay [3], 117%; in assay [4], -9.65%; with Trypanosoma cruzi, -8.38%; in assay [5], 0.645%. For the same compound, the Percent Effect was 13.1% in assay [6]; 0.0644% in the assay filed under Homo sapiens; -4.23% in assay [7]; -8.97% in [8]; -5.38% in assay [9].

Turning to `CN(CCN1CCCCCC1)C(=O)c1cc(CN2CCC(O)CC2)on1`, the Percent Effect in assay [1] was -4.14%; in assay [2], 2.74%; in assay [3], -1.87%; in [4], -2.01%; with Trypanosoma cruzi, 2.74%; in [5], 0.909%. For the same compound, the Percent Effect is 13.3% in assay [6]; -3.45% in the assay listed under Homo sapiens; 8.6% in assay [7]; 15% in assay [8]; -2.4% in assay [9].

Regarding `Cc1cc(CN2CCN(C(=O)NCc3nc(C)cs3)CC2)on1`, the Percent Effect in assay [1] was -3.26%; in [2], 23.7%; in [3], -8.55%; in assay [4] it was -8.19%; in the assay on Trypanosoma cruzi, -4.95%; in assay [5], 0%. Further, the Percent Effect in [6] was 12.9%; in the assay filed under Homo sapiens, -12.4%; in [7] it was 5.42%; in [8] it was 13.6%; in [9], -3.29%.

As for `Cc1cc(C)n(C2CCCN(C(=O)c3cnc4onc(C)c4c3)C2)n1` (stereo unspecified), the Percent Effect is -2.86% in [1]; 5.2% in [2]; 2.66% in [3]; 12.3% in [4]; -1.08% in the assay on Trypanosoma cruzi; 4.84% in assay [5]. In addition, the Percent Effect in assay [6] is 4.77%; in the assay listed under Homo sapiens, 38.1%; in assay [7], 1.91%; in [8] it was 9.41%; in assay [9] it was -15.5%.
